Laboratory results from ChEMBL document CHEMBL4513146, “CO-ADD screening of Karazin Kharkiv National University (Ukraine) compounds”.
Potency and affinity values are given separately.

These molecules were tested on Staphylococcus aureus. Conditions: Concentration 32 ug.mL-1;; ASSAY_TEST Inhibition of Bacterial Growth; detection method Absorption (OD600); MEDIA CAMHB; plate type 384well; NBS; CORNING #3640; time 18 hr.

Row | Structure (SMILES) | Inhibition
1 | COc1cccc(-c2nc(CSc3nc4ccccc4n4c(C)nnc34)c(C)o2)c1OC | 2.75%
2 | Cc1cccc(N(C)C(=O)Cn2nc3cc(C)nc(Nc4ccc(F)c(C)c4)n3c2=O)c1 | 1.96%
3 | Cc1nnc2c(=O)n(CC(=O)Nc3ccc(Br)cc3)c3ccccc3n12 | -6.47%
4 | Cc1cc2nn(CC(=O)Nc3ccc(F)cc3Cl)c(=O)n2c(Nc2ccc(F)cc2)n1 | 4.61%
5 | Cc1cccc(Oc2nccn3c(=O)n(CC(=O)N4CCN(c5ccccc5F)CC4)nc23)c1C | -3.04%
6 | CCc1nnc2c(S(=O)(=O)N(Cc3cccc(F)c3)c3ccccc3)cccn12 | 7.57%
7 | Cc1cccc(NC(=O)CSc2nnc3c4cc(-c5ccccc5)nn4ccn23)c1C | -15.85%
8 | Cc1cc(C)cc(NC(=O)Cn2nc3ccc(SC(C)(C)C)nn3c2=O)c1 | 9.02%
9 | COc1cccc(Cn2nc3c(=O)n(-c4cccc(Cl)c4C)ccn3c2=O)c1 | -6.87%
10 | O=C(CSc1nnc2c(=O)n(-c3ccc(F)c(F)c3)ccn12)c1cccc(Cl)c1 | 13.4%
11 | Cc1nnc2c(=O)n(CC(=O)Nc3ccccc3Cl)c3ccccc3n12 | 10.77%
12 | CCCc1nnc2c(=O)n(CC(=O)Nc3cccc(C(C)=O)c3)c3ccccc3n12 | 2.4%
13 | O=C(Cn1nc2nc(Nc3ccc(F)cc3)ccn2c1=O)N1CCOCC1 | 9.39%
14 | CCc1nnc2c(SCC(=O)Nc3ccc(Br)cc3)nc3ccccc3n12 | -16.96%
15 | Cc1ccc(Nc2cc(C)n3c(=O)n(CCOc4ccc(F)cc4)nc3n2)cc1 | 8.99%
16 | Cc1nnc2ccc(S(=O)(=O)N(Cc3ccccc3F)c3cccc(Cl)c3)cn12 | 2.13%
17 | CCOc1ccc(-n2ccn3c(SCC(N)=O)nnc3c2=O)cc1 | 8.32%
18 | Cc1cc2nn(CC(=O)NC(C)C)c(=O)n2c(-c2ccc(C(F)(F)F)cc2)n1 | -8.3%
19 | CCOc1ccccc1NC(=O)Cn1nc2c(Oc3cccc(OC)c3)nccn2c1=O | 11.72%
20 | Cc1ccccc1Cn1nc2ccc(-c3ccccc3)nn2c1=O | 10.41%

Row | Structure (SMILES) | Inhibition
21 | CCC(Sc1nnc2c(=O)n(-c3cccc(OC)c3)ccn12)C(=O)Nc1ccccc1C (stereo not given) | -3.13%
22 | COc1cccc(Oc2nccn3c(=O)n(CC(=O)Nc4ccc(OC)c(OC)c4)nc23)c1 | 15.47%
23 | N#Cc1ccc(NC(=O)Cn2nc3c(SCc4ccc(Cl)cc4)nccn3c2=O)cc1 | 9.38%
24 | CCCN(C)c1nccn2c(=O)n(CC(=O)Nc3cccc(Br)c3)nc12 | 10.78%
25 | Cc1cccc(N(Cc2ccc(F)cc2)S(=O)(=O)c2cccn3c(C)nnc23)c1 | 15.38%
26 | CCc1nnc2c(S(=O)(=O)N(Cc3ccc(F)cc3)c3ccc(Cl)cc3)cccn12 | 8.89%
27 | Cc1ccc(-c2cc3c4nn(CC(=O)Nc5cc(Cl)ccc5C)c(=O)n4ccn3n2)cc1C | 2.42%
28 | CCc1ccccc1Sc1nccn2c(=O)n(CC(=O)Nc3ccc(C)cc3C)nc12 | 10.48%
29 | COc1ccc(CNC(=O)Cn2nc3c(Oc4ccccc4C)nccn3c2=O)cc1 | 1.68%
30 | CC(C)c1ccc(Cn2c(=O)c3sccc3n3c(SCc4cccc(C(F)(F)F)c4)nnc23)cc1 | 11.56%
31 | COc1cccc(CN(c2ccc(F)cc2)S(=O)(=O)c2cccn3cnnc23)c1 | -5.01%
32 | Cc1ccc2c(c1)N(C(=O)Cn1nc3ccc(S(=O)(=O)C(C)(C)C)nn3c1=O)CCO2 | 10.43%
33 | Cc1ccc(-c2cc3c4nn(CC(=O)Nc5ccc6c(c5)OCO6)c(=O)n4ccn3n2)cc1 | 12.49%
34 | O=c1c2sccc2n2c(SCc3cccc(C(F)(F)F)c3)nnc2n1Cc1ccc(F)cc1 | 9.81%
35 | COc1ccc(NC(=O)c2ccc3nn(CC(=O)Nc4ccc(C)c(F)c4)c(=O)n3c2)cc1 | 8.14%
36 | CCCCn1c(=O)c2sccc2n2c(=O)n(CC(=O)NC(C)C)nc12 | 6.34%
37 | COc1ccc(-c2cc3c4nn(CC(=O)Nc5c(C)cc(C)cc5C)c(=O)n4ccn3n2)cc1 | 9.75%
38 | COc1cccc(Oc2nccn3c(=O)n(CC(=O)Nc4cccc(Br)c4)nc23)c1 | 9.05%
39 | O=C(CSc1nnc2c(=O)n(Cc3ccc(F)cc3)ccn12)NCC1CCCO1 (stereo not given) | 8.21%
40 | CCc1ccc(N(Cc2ccccc2)S(=O)(=O)c2cccn3cnnc23)cc1 | 5.64%

Each molecule was assayed on Escherichia coli. Conditions: Concentration 32 ug.mL-1;; ASSAY_TEST Inhibition of Bacterial Growth; detection method Absorption (OD600); MEDIA CAMHB; plate type 384well; NBS; CORNING #3640; time 18 hr.

Row | Structure (SMILES) | Inhibition
41 | COc1cccc(-c2nc(CSc3nc4ccccc4n4c(C)nnc34)c(C)o2)c1OC | -2.95%
42 | Cc1cccc(N(C)C(=O)Cn2nc3cc(C)nc(Nc4ccc(F)c(C)c4)n3c2=O)c1 | -7.99%
43 | Cc1nnc2c(=O)n(CC(=O)Nc3ccc(Br)cc3)c3ccccc3n12 | 5.5%
44 | Cc1cc2nn(CC(=O)Nc3ccc(F)cc3Cl)c(=O)n2c(Nc2ccc(F)cc2)n1 | -0.12%
45 | Cc1cccc(Oc2nccn3c(=O)n(CC(=O)N4CCN(c5ccccc5F)CC4)nc23)c1C | -9.87%
46 | CCc1nnc2c(S(=O)(=O)N(Cc3cccc(F)c3)c3ccccc3)cccn12 | -5.76%
47 | Cc1cccc(NC(=O)CSc2nnc3c4cc(-c5ccccc5)nn4ccn23)c1C | -6.36%
48 | Cc1cc(C)cc(NC(=O)Cn2nc3ccc(SC(C)(C)C)nn3c2=O)c1 | -2.5%
49 | COc1cccc(Cn2nc3c(=O)n(-c4cccc(Cl)c4C)ccn3c2=O)c1 | -16.22%
50 | O=C(CSc1nnc2c(=O)n(-c3ccc(F)c(F)c3)ccn12)c1cccc(Cl)c1 | -3.45%
51 | Cc1nnc2c(=O)n(CC(=O)Nc3ccccc3Cl)c3ccccc3n12 | -2.02%
52 | CCCc1nnc2c(=O)n(CC(=O)Nc3cccc(C(C)=O)c3)c3ccccc3n12 | -14.35%
53 | O=C(Cn1nc2nc(Nc3ccc(F)cc3)ccn2c1=O)N1CCOCC1 | -3.26%
54 | CCc1nnc2c(SCC(=O)Nc3ccc(Br)cc3)nc3ccccc3n12 | 0.98%
55 | Cc1ccc(Nc2cc(C)n3c(=O)n(CCOc4ccc(F)cc4)nc3n2)cc1 | -0.82%
56 | Cc1nnc2ccc(S(=O)(=O)N(Cc3ccccc3F)c3cccc(Cl)c3)cn12 | -7.6%
57 | CCOc1ccc(-n2ccn3c(SCC(N)=O)nnc3c2=O)cc1 | 3.76%
58 | Cc1cc2nn(CC(=O)NC(C)C)c(=O)n2c(-c2ccc(C(F)(F)F)cc2)n1 | 1.53%
59 | CCOc1ccccc1NC(=O)Cn1nc2c(Oc3cccc(OC)c3)nccn2c1=O | -4.66%
60 | Cc1ccccc1Cn1nc2ccc(-c3ccccc3)nn2c1=O | 1.97%

Row | Structure (SMILES) | Inhibition
61 | CCC(Sc1nnc2c(=O)n(-c3cccc(OC)c3)ccn12)C(=O)Nc1ccccc1C (stereo not given) | -2.17%
62 | COc1cccc(Oc2nccn3c(=O)n(CC(=O)Nc4ccc(OC)c(OC)c4)nc23)c1 | -2.07%
63 | N#Cc1ccc(NC(=O)Cn2nc3c(SCc4ccc(Cl)cc4)nccn3c2=O)cc1 | -2.23%
64 | CCCN(C)c1nccn2c(=O)n(CC(=O)Nc3cccc(Br)c3)nc12 | -4.19%
65 | Cc1cccc(N(Cc2ccc(F)cc2)S(=O)(=O)c2cccn3c(C)nnc23)c1 | -0.37%
66 | CCc1nnc2c(S(=O)(=O)N(Cc3ccc(F)cc3)c3ccc(Cl)cc3)cccn12 | -2.23%
67 | Cc1ccc(-c2cc3c4nn(CC(=O)Nc5cc(Cl)ccc5C)c(=O)n4ccn3n2)cc1C | -7.74%
68 | CCc1ccccc1Sc1nccn2c(=O)n(CC(=O)Nc3ccc(C)cc3C)nc12 | -10.9%
69 | COc1ccc(CNC(=O)Cn2nc3c(Oc4ccccc4C)nccn3c2=O)cc1 | -7.69%
70 | CC(C)c1ccc(Cn2c(=O)c3sccc3n3c(SCc4cccc(C(F)(F)F)c4)nnc23)cc1 | 1.07%
71 | COc1cccc(CN(c2ccc(F)cc2)S(=O)(=O)c2cccn3cnnc23)c1 | -3.63%
72 | Cc1ccc2c(c1)N(C(=O)Cn1nc3ccc(S(=O)(=O)C(C)(C)C)nn3c1=O)CCO2 | 3.75%
73 | Cc1ccc(-c2cc3c4nn(CC(=O)Nc5ccc6c(c5)OCO6)c(=O)n4ccn3n2)cc1 | -1.53%
74 | O=c1c2sccc2n2c(SCc3cccc(C(F)(F)F)c3)nnc2n1Cc1ccc(F)cc1 | -1.38%
75 | COc1ccc(NC(=O)c2ccc3nn(CC(=O)Nc4ccc(C)c(F)c4)c(=O)n3c2)cc1 | -7.69%
76 | CCCCn1c(=O)c2sccc2n2c(=O)n(CC(=O)NC(C)C)nc12 | -3.44%
77 | COc1ccc(-c2cc3c4nn(CC(=O)Nc5c(C)cc(C)cc5C)c(=O)n4ccn3n2)cc1 | 4.81%
78 | COc1cccc(Oc2nccn3c(=O)n(CC(=O)Nc4cccc(Br)c4)nc23)c1 | -6.35%
79 | O=C(CSc1nnc2c(=O)n(Cc3ccc(F)cc3)ccn12)NCC1CCCO1 (stereo not given) | -3.13%
80 | CCc1ccc(N(Cc2ccccc2)S(=O)(=O)c2cccn3cnnc23)cc1 | -1.12%
